Assay results published in ChEMBL document CHEMBL4808148, “HDAC6 screening dataset using tau-based substrate in an enzymatic assay yields selective inhibitors and activators” (2021).
The campaign covered roughly 5,600 compounds. About 390 (7%) showed an effect of 50% or more. The entries come from a sample that favours strong results as a whole. Residues, ends and D or L forms follow the SMILES beside them.

Tests used:
[1] = target: T1, Protein deacetylase HDAC6 (Homo sapiens) (UniProt Q9UBN7); details: at 10 µM
T1 sequence (whole entry): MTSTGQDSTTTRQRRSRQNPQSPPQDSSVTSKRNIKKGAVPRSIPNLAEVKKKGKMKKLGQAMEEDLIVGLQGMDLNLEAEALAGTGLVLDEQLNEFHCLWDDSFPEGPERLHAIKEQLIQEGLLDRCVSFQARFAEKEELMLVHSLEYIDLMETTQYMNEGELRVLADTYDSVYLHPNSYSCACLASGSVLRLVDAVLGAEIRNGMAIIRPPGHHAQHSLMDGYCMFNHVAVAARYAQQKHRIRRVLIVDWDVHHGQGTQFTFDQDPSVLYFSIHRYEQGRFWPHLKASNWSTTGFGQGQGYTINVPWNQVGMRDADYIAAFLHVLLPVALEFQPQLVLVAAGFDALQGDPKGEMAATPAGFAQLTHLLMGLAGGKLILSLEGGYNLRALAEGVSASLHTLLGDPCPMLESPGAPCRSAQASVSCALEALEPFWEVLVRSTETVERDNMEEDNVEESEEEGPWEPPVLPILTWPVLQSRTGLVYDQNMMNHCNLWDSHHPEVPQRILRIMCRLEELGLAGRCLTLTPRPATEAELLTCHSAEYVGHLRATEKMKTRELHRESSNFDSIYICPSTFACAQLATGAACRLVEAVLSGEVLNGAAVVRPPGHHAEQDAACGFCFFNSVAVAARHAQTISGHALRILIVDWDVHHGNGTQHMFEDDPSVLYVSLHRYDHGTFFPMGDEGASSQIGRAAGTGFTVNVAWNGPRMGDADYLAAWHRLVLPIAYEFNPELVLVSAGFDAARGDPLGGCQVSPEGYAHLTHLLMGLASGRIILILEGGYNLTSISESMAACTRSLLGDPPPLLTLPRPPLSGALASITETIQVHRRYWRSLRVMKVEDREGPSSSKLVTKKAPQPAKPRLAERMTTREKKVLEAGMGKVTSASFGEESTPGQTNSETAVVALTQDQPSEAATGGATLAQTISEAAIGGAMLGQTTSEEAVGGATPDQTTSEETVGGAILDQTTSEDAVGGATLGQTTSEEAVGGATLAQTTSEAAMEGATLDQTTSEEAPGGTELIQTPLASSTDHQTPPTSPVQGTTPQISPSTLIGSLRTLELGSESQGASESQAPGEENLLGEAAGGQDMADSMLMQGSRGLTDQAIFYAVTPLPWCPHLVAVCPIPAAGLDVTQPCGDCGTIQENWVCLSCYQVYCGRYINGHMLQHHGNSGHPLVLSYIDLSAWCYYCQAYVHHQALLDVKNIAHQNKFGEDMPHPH

[2] = target: Protein deacetylase HDAC6 (Homo sapiens) (UniProt Q9UBN7); details: at 10 µM; remark: listed apart in the source

With CC1(C)CC[C@]2(NC(=O)C(C)(F)F)CC[C@]3(C)C(C(=O)C=C4[C@@]5(C)C=C(C#N)C(=O)C(C)(C)[C@@H]5CC[C@]43C)C2C1 (some centres not stated) the inhibition [1] was 19.7%.
In the case of CCOC(=O)C1=C(N)Oc2ccc(Br)cc2[C@H]1[C@H](C#N)C(=O)OCC, the inhibition [1] is reported as 52.9%.
Molecule COc1ccc2nc3ccc(Cl)cc3c(SCCCN)c2c1 has an inhibition [1] of 31.8%.
With CCCCN(CCCC)C(=O)CN1C[C@H](c2ccc3c(c2)OCO3)[C@@H](C(=O)O)[C@@H]1c1ccc(OC)cc1 the inhibition [1] was 34.1%.
CC(OC(=O)NCC1(CC(=O)O)CCCCC1)OC(=O)C(C)C (configuration not stated) was tested, and the inhibition [1] was 3.02%.
NC(=O)NCCN1CCN(c2cccc(C(F)(F)F)c2)CC1 showed an inhibition [1] of 22%.
With COC(=O)C[C@@](O)(CCC(C)(C)O)C(=O)O[C@@H]1C(OC)=C[C@]23CCCN2CCc2cc4c(cc2[C@@H]13)OCO4 the inhibition [1] was -1.89%.
Work on C[C@]12C=CC(=O)N[C@@H]1CC[C@@H]1[C@@H]2CC[C@]2(C)[C@@H](C(=O)Nc3cc(C(F)(F)F)ccc3C(F)(F)F)CC[C@@H]12 yielded an inhibition [1] of 34.1%.
CO[C@@H]1[C@H](O)[C@@H](CO)O[C@H]1n1cnc2c(NC3CCCCC3)ncnc21 gave an inhibition [1] of 13.2%.
In the case of Cc1ccc2c(c1)Cc1c(C(=O)NN3CCCCC3)nn(-c3ccc(Cl)cc3Cl)c1-2, the inhibition [1] is reported as 1.48%.
C[C@H](Cc1ccc2c(c1)OC(C(=O)O)(C(=O)O)O2)NC[C@H](O)c1cccc(Cl)c1 showed an inhibition [1] of 16.3%.
COC(=O)c1ccc(N2CCN(C)CC2)c(NC(=O)c2cccc(OC)c2)c1 gave an inhibition [1] of 5.02%.
CC[n+]1c(-c2ccccc2)c2cc(N)ccc2c2ccc(N)cc21 showed an inhibition [1] of 2.78%.
Cc1ccc(NC(=O)CCCCCC(=O)Nc2ccccc2N)cc1 was tested, and the inhibition [1] was -2.93%.
For C[C@@H]1COC(Nc2ccc3ncnc(Nc4ccc(OCc5nccs5)c(Cl)c4)c3c2)=N1, the inhibition [1] was 62.5%.
With O=C(O)CC1CC(c2ccccc2)=NO1 (configuration not stated) the inhibition [1] was 32.1%.
Molecule C[C@]12C=CC(=O)C=C1CC[C@@H]1[C@@H]2[C@@H](O)C[C@@]2(C)[C@H]1CC[C@]2(O)C(=O)COP(=O)(O)O has an inhibition [1] of 22.1%.
For c1cc(Nc2cc(C3CC3)n[nH]2)nc(Nc2ccc3[nH]cnc3c2)n1, the inhibition [1] was 77.3%.
In the case of CCN1CCN(Cc2ccc(C(=O)Nc3ccc(C)c(Oc4ccc5c(c4)CC(=O)N5)c3)cc2C(F)(F)F)CC1, the inhibition [1] is reported as 42.8%.
CN(Cc1cccc(-c2ccccc2)c1)C(=O)Oc1ccc(-c2ccc(C(N)=O)cc2)cc1 showed an inhibition [1] of 25.7%.
Molecule Oc1ccc(-c2nc3cc(O)cc(Br)c3o2)cc1 has an inhibition [1] of 101%.
With Cc1ccccc1OCC(O)CNCCOc1ccc(C(N)=O)cc1 (configuration not stated) the inhibition [1] was 0.61%.
CSCC[C@H](NC(=O)[C@H](Cc1ccccc1)NC(=O)CNC(=O)CNC(=O)[C@@H](N)Cc1ccc(O)cc1)C(=O)O was tested, and the inhibition [1] was -7.67%.
With CCC1=C[C@@H]2CN3CCc4c([nH]c5ccccc45)[C@@](C(=O)OC)(C2)[C@@H]13 the inhibition [1] was 2.61%.
CC(C)c1cc(C(C)C)c(-c2csc(N(CCN(C)C)Cc3cccnc3)n2)c(C(C)C)c1 showed an inhibition [1] of 1.94%.
Cn1c(C#N)ccc1-c1ccc2c(c1)C(C)(C)OC(=S)N2 showed an inhibition [1] of 12.5%.
Molecule C[C@H](CCC(=O)O)[C@H]1CC[C@H]2[C@@H]3[C@H](O)C[C@@H]4C[C@H](O)CC[C@]4(C)[C@H]3CC[C@]12C has an inhibition [1] of 3.14%.
Work on C/C1=C/C[C@@H](/C(C)=C/c2csc(C)n2)OC(=O)C[C@H](O)C(C)(C)C(=O)[C@H](C)[C@@H](O)[C@@H](C)CCC1 yielded an inhibition [1] of -9.51%.
For CCn1cnc(C(=O)NC)c1C(=O)NC, the inhibition [1] was -8.83%.
Work on TOCOFERSOLAN, CHEMBL2108106 yielded an inhibition [2] of 6.6%.
c1ccc(CCNc2nc(-c3ccccc3)cs2)cc1 showed an inhibition [1] of 79.1%.
Cc1cnc(Nc2ccc(F)cc2Cl)nc1-c1c[nH]c(C(=O)N[C@H](CO)c2cccc(Cl)c2)c1 was tested, and the inhibition [1] was 54.4%.
CNC(=O)COC(=O)NCCC1CCN(c2cccc(C)n2)CC1 gave an inhibition [1] of 23.1%.
N=C(Nc1ccccc1)c1cccs1 gave an inhibition [1] of 37.1%.
For CC1(C)S[C@@H]2[C@H](NC(=O)[C@H](NC(=O)N3CCNC3=O)c3ccccc3)C(=O)N2[C@H]1C(=O)O, the inhibition [1] was 13.9%.
With O=C1N[C@H](C(=O)O)CS1 the inhibition [1] was 9.69%.
Work on COc1nc(N)nc2c1ncn2[C@@H]1O[C@H](CO)[C@@H](O)[C@@H]1O yielded an inhibition [1] of 35.9%.
Molecule CC(C)CC(NC(=O)C1CCCN1)C(=O)NCC(N)=O (stereo not drawn) (H-Pro-Leu-Gly-NH2; configuration not given here) has an inhibition [1] of 40.6%.
For O=C(COc1ccc(Cl)cc1)N[C@H]1CC[C@H](NC(=O)COc2ccc(Cl)cc2)CC1, the inhibition [1] was -5.96%.
For C[C@@H]1CN(CCCn2c3ccccc3c3ccccc32)C[C@H](C)N1, the inhibition [1] was 1.8%.
For O=[N+]([O-])c1cc(Cl)ccc1S(=O)(=O)c1ccccc1, the inhibition [1] was 13.8%.
For OCCNC1CCCc2c1[nH]c1ccc(-c3ccccc3)cc21 (configuration not stated), the inhibition [1] was 59.1%.
Molecule CCCC[C@H](NC(C)=O)C(=O)N[C@H]1CC(=O)NCCCC[C@@H](C(=O)O)NC(=O)[C@H](Cc2c[nH]c3ccccc23)NC(=O)[C@H](CCCNC(=N)N)NC(=O)[C@@H](Cc2ccccc2)NC(=O)[C@H](Cc2c[nH]cn2)NC1=O has an inhibition [1] of 38.5%.
CCOC(=O)Nc1ccc2c(c1)N(C(=O)CCN(CC)CC)c1ccccc1S2 was tested, and the inhibition [1] was 14.5%.
c1ccc2c(c1)Nc1ccccc1S2 showed an inhibition [1] of 74.6%.
Cn1cc(-c2cc(Oc3cc(F)c(NC(=O)C4(C(=O)Nc5ccccc5)CC4)cc3F)ccn2)cn1 showed an inhibition [1] of 13.7%.
O=C(CO)[C@@H](O)[C@@H](O)[C@H](O)CO showed an inhibition [1] of 3.04%.
